Screening results: PubChem, several laboratories
eLon inh – inhibitors of E. coli Lon protease, primary screen, biochemical, fluorescence polarization | purified E. coli Lon protease | inhibition, % at 7.94 µM | hit rate 0.42% among 360,000; in the data active means inhibition above about 13%, passing the limit was not always enough
cardiac RTF act – cardiac RTF calcium sensitivity activators, primary screen, biochemical, IANBD-TnC fluorescence, EC20 calcium; Troponin I, cardiac muscle (Homo sapiens) + Troponin T, cardiac muscle (Homo sapiens) + …; IANBD-labeled TnC RTF fluorescence at EC20 calcium; 0% EC20 calcium, 100% full calcium; activation, % at 7.2 µM; hit rate 0.24% among 340,000; AID 493008, 2010;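 active means activation above the mean over all tested compounds plus 3 SD, cut at about 30% in these data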;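 further: rise in fluorescence read as greater calcium sensitivity of cardiac thin filaments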
Cardiac RTF inh – cardiac RTF calcium sensitivity inhibitors, primary screen, biochemical, IANBD-TnC fluorescence, EC70 calcium | Troponin I, cardiac muscle (Homo sapiens) + Troponin T, cardiac muscle (Homo sapiens) + … | IANBD-labeled cardiac RTF, Ca2+ fluorescence | inhibition, % at 7.15 µM | hit rate 0.12% among 340,000 | AID 493244, 2011;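 active means inhibition above the mean inhibition of all tested compounds plus 3 SD, cut at about 17% in these data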;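 further: assay run at fixed EC70 calcium of 1.6 mM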
LANA-H2A inh – blockers of LANA interaction with H2A/H2B – biochemical, FP readout, HTS, primary screen. Protein LANA1 (Human herpesvirus 8 type P (isolate GK18)), Q9QR71. cell-free LANA-H2A/H2B peptide, fluorescence polarization. inhibition, % (concentration not given with the values). hit rate 0.6% among 320,000; in the data active means inhibition mostly above about 10%, no sharp cut-off; inactive means mostly below about 6.7%
Target sequence (Q9QR71 whole entry, looked up): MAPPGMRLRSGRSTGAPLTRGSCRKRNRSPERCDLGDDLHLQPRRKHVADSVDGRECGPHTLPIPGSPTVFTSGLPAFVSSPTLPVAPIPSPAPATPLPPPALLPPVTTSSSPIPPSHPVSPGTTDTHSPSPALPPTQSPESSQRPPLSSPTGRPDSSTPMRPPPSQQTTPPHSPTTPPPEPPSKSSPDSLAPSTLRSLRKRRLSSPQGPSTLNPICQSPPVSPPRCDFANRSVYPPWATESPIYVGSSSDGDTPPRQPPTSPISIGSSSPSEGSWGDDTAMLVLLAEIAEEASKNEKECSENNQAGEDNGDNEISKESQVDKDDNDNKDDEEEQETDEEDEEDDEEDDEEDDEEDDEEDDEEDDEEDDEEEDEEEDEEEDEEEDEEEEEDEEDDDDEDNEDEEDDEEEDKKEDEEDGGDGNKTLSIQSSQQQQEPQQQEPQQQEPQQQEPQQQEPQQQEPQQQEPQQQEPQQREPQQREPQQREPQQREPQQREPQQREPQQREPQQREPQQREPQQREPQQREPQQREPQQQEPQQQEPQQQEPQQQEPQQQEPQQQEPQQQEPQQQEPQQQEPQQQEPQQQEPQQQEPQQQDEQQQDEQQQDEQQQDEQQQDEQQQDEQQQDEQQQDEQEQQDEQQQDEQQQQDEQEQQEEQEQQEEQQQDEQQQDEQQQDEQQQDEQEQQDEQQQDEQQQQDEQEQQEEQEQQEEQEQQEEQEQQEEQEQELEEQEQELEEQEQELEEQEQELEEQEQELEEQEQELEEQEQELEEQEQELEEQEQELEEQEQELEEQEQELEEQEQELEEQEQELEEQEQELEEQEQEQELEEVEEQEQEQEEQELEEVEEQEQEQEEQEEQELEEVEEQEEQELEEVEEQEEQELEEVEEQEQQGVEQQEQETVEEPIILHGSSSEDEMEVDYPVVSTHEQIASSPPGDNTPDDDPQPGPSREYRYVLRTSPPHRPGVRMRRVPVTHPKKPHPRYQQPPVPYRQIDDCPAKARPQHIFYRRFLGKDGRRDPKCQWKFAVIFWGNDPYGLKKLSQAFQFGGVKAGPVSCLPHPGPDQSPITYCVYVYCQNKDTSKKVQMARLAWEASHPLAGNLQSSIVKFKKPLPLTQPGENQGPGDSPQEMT
LANA DNA inh – inhibitors of KSHV C-LANA binding to DNA, primary screen, biochemical, fluorescence polarization, FAM-LBS DNA, MBP-C-LANA, single point. Kaposi's sarcoma herpesvirus LANA C-terminal domain (residues 932-1162) DNA binding. hit rate 0.078% among 340,000. inhibition, % at 9 µM;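 active means highest replicate inhibition at or above 60% at 9 µM, even if other replicates fall short; inactive means all replicates below 60% inhibition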
Keap1 Nrf2 FP – Keap1-Nrf2 protein-protein interaction inhibitors, primary screen, biochemical, fluorescence polarization, single point; Kelch-like ECH-associated protein 1 (Homo sapiens), Q14145; Keap1 Kelch-Nrf2 peptide fluorescence polarization, 1536-well; inhibition, % at 9.4 µM; hit rate 0.15% among 340,000; AID 504523, 2011; in the data active means inhibition above about 12%;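 further: human Keap1 Kelch domain with fluorescein labeled Nrf2 9mer peptide probe; higher means more block of Keap1 binding to Nrf2 peptide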
eLon confirm – E. coli Lon protease inhibitor retest, confirmation, biochemical, fluorescence polarization | shares compounds with eLon inh | purified E. coli Lon | inhibition, % at 7.94 µM | hit rate 31% among 1,400; in the data active means inhibition above about 16%
A number is an active result; - = inactive; . = not tested or not shown; + = active, no number. Shown are actives, neighbours in structure and some others; about 1.3% of the full set was active somewhere.

SMILES	eLon inh	cardiac RTF act	Cardiac RTF inh	LANA-H2A inh	LANA DNA inh	Keap1 Nrf2 FP	eLon confirm
c1cc(-c2ccsc2)n2ccnc2c1	-	.	.	.	.	.	.
O=C(c1ccco1)N(CCO)Cc1cc2cc3c(cc2[nH]c1=O)OCO3	-	-	-	-	-	-	.
COc1cc(/C=N/NC(=O)C(=O)NCc2ccco2)cc(Br)c1O	-	-	-	-	-	-	.
CCN1C(=O)c2cccc3c(Cl)ccc(c23)C1=O	-	-	-	-	-	-	.
COc1cc(CCC(=O)Nc2cc(S(=O)(=O)N3CCOCC3)ccc2OC(C)C)cc(OC)c1OC	-	.	.	.	.	.	.
Cc1cccc(-c2nnc(SCC(=O)Nc3ncccn3)n2C)c1	-	-	-	-	-	-	.
CCC1(O)C(=O)OCc2c1cc1n(c2=O)Cc2cc3cc(O)ccc3nc2-1 (stereo unspecified)	+	-	-	.	-	-	+
C(/C=C/c1ccccn1)=C\c1ccccc1	36.2	-	-	-	-	-	-
CC1(C)C2CC=C(/C=N/NC(=O)c3ccc(O)cc3)C1C2 (stereo unspecified)	-	-	-	-	-	-	.
CC(=O)N1CC=C2C(C#N)=C(N)C(C#N)(C#N)C(CCc3ccccc3)C2C1 (stereo unspecified)	-	-	-	-	-	-	.
Cc1cccc(C(=O)NN2S(=O)(=O)c3ccccc3S2(=O)=O)c1	16.8	-	-	-	-	-	-
COc1ccc(S(=O)(=O)NCc2ccc3c(c2)cc(C)n3C)cc1	15	-	-	-	-	-	-
COCC#Cc1cnc2c(c1)C(=O)N([C@H](C)CO)C[C@H](C)[C@@H](CN(C)S(=O)(=O)c1ccccc1)O2	-	.	.	.	.	.	.
COc1ccc(C(=O)N=C2SC3CS(=O)(=O)CC3N2Cc2ccccc2)cc1OC (stereo unspecified)	15.9	-	-	-	-	-	-
O=C(CCCc1ccncc1)c1ccccc1	-	-	-	.	-	-	.
O=c1[nH]c2ccccc2nc1/C=C/c1ccccc1	14	-	-	-	-	-	-
Cc1cc(C(=O)COc2cccc3cccnc23)c(C)n1C	71	53	-	-	-	24	-
N#Cc1ccccc1Cn1cc(/C=C/[N+](=O)[O-])c2ccccc21	-	-	-	-	-	-	.
CN(C)NC(=S)Nc1ccc2nc(-c3ccccn3)c(-c3ccccn3)nc2c1	-	-	-	-	-	-	.
O=C(Cn1ccc2ccccc2c1=O)NCC(=O)N1CCN(c2ccc(F)cc2)CC1	22.6	-	-	-	-	-	-
O=C(CCS(=O)(=O)Cc1ccccc1F)N1CCc2ccccc2C1	17.9	-	-	-	-	-	-
COc1cccc(-c2nc(CS(=O)(=O)CC(=O)Nc3cc(F)ccc3F)c(C)o2)c1	-	-	-	-	-	-	.
CC(C)(C)c1cc[n+](-c2[nH]c(=O)sc2/C=N/N=C(\[O-])c2cccnc2)cc1	-	-	-	-	-	-	.
Cn1c(CNc2ccc(Cl)cc2)nc2ccccc21	-	-	-	-	-	-	.
Cc1cc2c(cc1S(=O)(=O)N(C)Cc1ccccc1)n(C)c(=O)c(=O)n2C	-	-	-	-	-	-	.
SMILES	eLon inh	cardiac RTF act	Cardiac RTF inh	LANA-H2A inh	LANA DNA inh	Keap1 Nrf2 FP	eLon confirm
COc1ccccc1N1CCN(C(=O)c2c(-c3c(F)cccc3Cl)noc2C)CC1	21.2	-	-	.	-	-	-
S=C(Nc1ccc2nc(-c3ccccn3)c(-c3ccccn3)nc2c1)N1CCOCC1	20.4	-	-	-	-	-	-
COc1cccc(NC(=O)COC(=O)c2ccccc2C(=O)N2CCN(c3ccccc3)CC2)c1	16	-	-	-	-	-	-
COc1cccc(NC(=O)N(C)C[C@H]2Oc3ncc(Br)cc3C(=O)N([C@H](C)CO)C[C@H]2C)c1	12.5	.	.	.	.	.	-
O=C(Nc1ccc(-n2cccc2)cc1)C1CC1	-	-	-	-	-	-	.
N/C(=N\OC(=O)c1ccc(Cl)cc1)c1ccccn1	-	-	-	-	-	-	.
COC(=O)[C@H](C)NC(=O)NCCC1=CCCCC1	24	-	-	-	-	-	-
CCCCNC(=O)c1cc(-c2ccc(OC)cc2)on1	22.8	-	-	-	-	-	-
COc1ccc(OC)c(S(=O)(=O)NC2CCCCNC2=O)c1 (stereo unspecified)	-	-	-	-	-	-	.
O=C1CC(=O)CC(c2ccccc2Cl)C1	30	-	-	-	-	-	-
Cc1ccc(/C=C/C(=O)O)cc1S(=O)(=O)NC1CCS(=O)(=O)C1 (stereo unspecified)	15	-	-	-	-	-	-
O=C(COC(=O)c1ccccc1C(=O)N1CCN(c2ccccc2)CC1)Nc1ccc(F)cc1	22	-	-	-	-	-	-
CC1C(=O)N(Cc2cn(CCC3OCCCO3)nn2)CCS(=O)(=O)N1Cc1ccc(-c2ccc(Cl)cc2)cc1 (stereo unspecified)	13.3	.	.	.	.	.	24.5
O=C(COC(=O)c1ccc(NS(=O)(=O)c2cccs2)cc1)Nc1nc2c(F)c(F)c(F)cc2s1	21	-	-	.	-	-	-
CCOc1ccccc1C(=O)NCCC(=O)O	17	-	-	-	-	-	-
COc1ccc(C(O)c2nc(-c3ccc(N(C)C)cc3)cs2)cc1 (stereo unspecified)	-	.	.	.	.	.	.
COc1ccc(C(=O)NC2CCCc3c2cnn3-c2ccccc2F)o1 (stereo unspecified)	-	-	-	-	-	-	.
CCC1(c2ccccc2)NC(=O)N(CC(=O)NNC(=O)c2ccoc2C)C1=O (stereo unspecified)	-	-	-	-	-	-	.
COc1ccc(S(=O)(=O)N2CCN(Cc3ccc4c(c3)OCO4)CC2)cc1	43	-	-	-	-	-	-
O=C(CSc1nc2ccccc2c(=O)n1-c1ccc(F)cc1F)NC1CCS(=O)(=O)C1 (stereo unspecified)	-	.	.	.	.	.	.
COc1ccc(OCC(=O)NNC(=S)NC(=O)C2CCCCC2)cc1	-	-	-	-	-	-	.
CCc1ccc(NC(=O)CSCc2nc(N)nc(Nc3ccccc3CC)n2)cc1	-	-	-	-	-	-	.
Cc1c(C=O)c2ccccn2c1C(=O)c1cccs1	31	-	-	-	-	-	22
N#Cc1c(N2CCN(c3ccc([N+](=O)[O-])cc3)CC2)[n+](=O)c2ccc(Cl)cc2n1[O-]	134	-	-	.	-	-	43
